This note sets out measurements from PubChem BioAssay (NCATS).

Records with an inconclusive call do not appear. A call without a number means that no potency is given here. Calls of active or inactive are those of the source. Calls come from the whole dose curve; as a rule, active = well fitted curve in the direction sought with a large enough effect; inconclusive = small, poorly fitted or top-dose-only effect, or another doubt; inactive = no such curve, though single readings can be large; an effect the other way counts as inactive or inconclusive.

Assay [1] has as its target Aldehyde dehydrogenase, mitochondrial (Homo sapiens) (UniProt P05091). In words: qHTS for Inhibitors of the Aldehyde Dehydrogenase Family (ALDH2) Primary screen (AID 2061308). Note: nearly all actives have a fitted effect of over 55% in size. Conditions: ALDH2 enzyme inhibition qHTS, 1536-well; series mostly up to 56 µM. Background: Quantitative high-throughput screening tests each substance at several concentrations.
The target in assay [2] is Retinaldehyde dehydrogenase 3 (Homo sapiens) (UniProt P47895). Briefly: qHTS for Inhibitors of the Aldehyde Dehydrogenase Family (ALDH1A3) Primary screen (AID 2061315). Conditions: ALDH inhibition qHTS; series mostly up to 56 µM.

On to `O=C(OCC#CCSc1nnc(-c2ccccc2)o1)c1ccc(F)cc1`, for which the Potency entry in assay [1] and in assay [2] was “inactive” in each case.

Consider `Cc1cc2c(s1)c1cnn(Cc3ccc(C)c(F)c3F)c(=O)c1n2C`, for which the Potency result in assay [1] and in assay [2] was “inactive” in each case.

Turning to `Cc1ccc(-c2ccc(=O)n(CC(=O)NCCc3ccccn3)n2)cc1`, the Potency result in assay [1] and in assay [2] was “inactive” each time.

Take `c1nc(NCC2CCCC2)c2cc(-c3ccc4c(c3)OCO4)ccc2n1`: the Potency result in assay [1] and in assay [2] was “inactive” throughout.

Take `Cc1cc(C)n2ncc(C(=O)Nc3ccc(C(C)(C)C)cc3)c2n1`: the Potency entry in assay [1] and in assay [2] was “inactive” in each case.

Turning to `Cc1cccc(CNc2ccc(S(=O)(=O)Nc3nccs3)cc2)c1O`, the Potency result in assay [1] and in assay [2] was “inactive” each time.

With `CC1=C(C(=O)Nc2nnc(-c3ccccc3)s2)C(c2nn(C)cc2Cl)N=C(Nc2nc3ccccc3o2)N1` (configuration not stated), the Potency result in assay [1] and in assay [2] was “inactive” in each case.

Regarding `O=[S+]([O-])(Nc1ccccc1)c1ccc(NCc2cccc(C(F)(F)F)c2F)cc1`, the Potency result in assay [1] and in assay [2] was “inactive” in each case.

As to `O=C(Nc1nnc(-c2ccncc2)s1)Oc1ccc2ccccc2c1`, the Potency result in assay [1] and in assay [2] was “inactive” in each case.

With `COc1cccc(C2C(C#N)=C(NC(=O)CCc3ccccc3)Oc3ccc4ccccc4c32)c1` (configuration not stated), the Potency entry in assay [1] and in assay [2] was “inactive” each time.

With `CC(O)c1cc2c(s1)c1cnn(Cc3ccccc3F)c(=O)c1n2C` (configuration not stated), the Potency result in assay [1] and in assay [2] was “inactive” each time.

Take `Cc1cc(C)nc(Nc2nnc(N3CCN(c4cccc(C(F)(F)F)c4)CC3)s2)c1`: the Potency entry in assay [1] and in assay [2] was “inactive” each time.

Regarding `Fc1cccc(-c2ccc(Nc3nc(-c4ccncc4)nc4ccccc34)cc2F)c1`, the Potency entry in assay [1] and in assay [2] was “inactive” throughout.

As to `O=C(Cc1ccccc1)Nc1sc2c(c1C(=O)Nc1cccc(Cl)c1)CCCC2`, the Potency entry in assay [1] and in assay [2] was “inactive” throughout.

Regarding `O=S(=O)(c1ccc2c(c1)OCCO2)N1CCN(S(=O)(=O)c2cc(F)c(F)cc2F)CC1`, the Potency result in assay [1] and in assay [2] was “inactive” throughout.

As for `O=C(Nc1nc(Nc2cc(F)cc(F)c2)nc(NC2CCCC2)n1)OCc1ccccc1`, the Potency result in assay [1] and in assay [2] was “inactive” in each case.

With `Cc1ccc(OCCCn2c(CCNC(=O)C3CCCCC3)nc3ccccc32)cc1`, the Potency result in assay [1] and in assay [2] was “inactive” each time.

As to `O=C(Nc1ncc([S+](=O)([O-])N2CCOCC2)s1)c1cccc(Br)c1`, the Potency entry in assay [1] and in assay [2] was “inactive” each time.

Regarding `Cc1cc(C)nc(/N=C(\NC#N)N2CCN(c3cccc(C(F)(F)F)c3)CC2)c1`, the Potency result in assay [1] and in assay [2] was “inactive” each time.

As to `Cc1noc(C)c1-c1ccc2ncnc(NC(C)c3ccco3)c2c1` (configuration not stated), the Potency entry in assay [1] and in assay [2] was “inactive” in each case.

With `CCOC(=O)c1c(/C=N/Nc2ccccc2)c2sc(C)cc2n1C`, the Potency result in assay [1] and in assay [2] was “inactive” throughout.

As for `OCC#CCSc1nnc(-c2cccc3ccccc23)o1`, the Potency entry in assay [1] and in assay [2] was “inactive” in each case.

As for `COC1CC(=O)C23C(=O)NC(CC(C)C)C2C(C)C(C)=CC3/C=C(\C)CCC1O` (configuration not stated), the Potency entry in assay [1] and in assay [2] was “inactive” throughout.

As to `Nc1cccc(OCCn2c(CCNC(=O)C3CCCCC3)nc3ccccc32)c1`, the Potency result in assay [1] and in assay [2] was “inactive” throughout.

As to `Oc1c(CN2CCCCC2)cc(COCc2ccccc2)c2cccnc12`, the Potency entry in assay [1] and in assay [2] was “inactive” each time.

Regarding `CC(C)CCC[C@@H](C)[C@H]1CC[C@H]2[C@@H]3CC=C4C[C@@H](OC(=O)NCCN(C)C)CC[C@]4(C)[C@H]3CC[C@]12C`, the Potency result in assay [1] and in assay [2] was “inactive” each time.
